In ChEMBL document CHEMBL1961873, “Compounds: GSK PKIS; Assays: Nanosyn kinase panel” (2012) one finds inhibition data, which are given here for 6 molecules.

The target of assay [1] is High affinity nerve growth factor receptor (Homo sapiens) (UniProt P04629). The note with it: at 1 µM.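 Further: each value is the mean percent inhibition of TRKA.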
Assay [2] deals with BDNF/NT-3 growth factors receptor (Homo sapiens) (UniProt Q16620). The note with it: at 0.1 µM.
Assay [3] shares this target. The note with it: at 1 µM.
The target in assay [4] is NT-3 growth factor receptor (Homo sapiens) (UniProt Q16288). To be noted: at 0.1 µM.
Chain of NT-3 growth factor receptor (Homo sapiens) (Q16288 32-839 limits assumed): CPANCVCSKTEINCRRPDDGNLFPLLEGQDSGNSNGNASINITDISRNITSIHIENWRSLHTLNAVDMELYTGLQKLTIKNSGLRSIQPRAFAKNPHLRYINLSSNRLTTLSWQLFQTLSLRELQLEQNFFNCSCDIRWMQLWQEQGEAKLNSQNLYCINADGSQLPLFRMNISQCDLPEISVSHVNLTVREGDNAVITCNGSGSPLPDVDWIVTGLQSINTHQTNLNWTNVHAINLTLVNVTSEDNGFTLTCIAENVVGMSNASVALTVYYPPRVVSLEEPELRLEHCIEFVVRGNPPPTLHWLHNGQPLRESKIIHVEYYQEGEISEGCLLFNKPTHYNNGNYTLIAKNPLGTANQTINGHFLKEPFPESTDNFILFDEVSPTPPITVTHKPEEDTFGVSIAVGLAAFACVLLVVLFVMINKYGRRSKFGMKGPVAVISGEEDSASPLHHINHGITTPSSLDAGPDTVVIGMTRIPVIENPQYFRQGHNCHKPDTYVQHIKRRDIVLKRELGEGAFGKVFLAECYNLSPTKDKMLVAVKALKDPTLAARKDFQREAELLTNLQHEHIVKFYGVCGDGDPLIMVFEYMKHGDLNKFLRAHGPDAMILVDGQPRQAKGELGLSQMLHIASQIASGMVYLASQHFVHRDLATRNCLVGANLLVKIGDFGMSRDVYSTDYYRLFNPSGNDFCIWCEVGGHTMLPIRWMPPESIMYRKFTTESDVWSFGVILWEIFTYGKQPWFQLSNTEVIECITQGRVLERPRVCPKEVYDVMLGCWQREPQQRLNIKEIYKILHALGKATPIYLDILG
Assay [5] shares this target. The note with it: at 1 µM.
The target in assay [6] is T1, Tyrosine-protein kinase TXK (Homo sapiens) (UniProt P42681).
T1 sequence (whole entry): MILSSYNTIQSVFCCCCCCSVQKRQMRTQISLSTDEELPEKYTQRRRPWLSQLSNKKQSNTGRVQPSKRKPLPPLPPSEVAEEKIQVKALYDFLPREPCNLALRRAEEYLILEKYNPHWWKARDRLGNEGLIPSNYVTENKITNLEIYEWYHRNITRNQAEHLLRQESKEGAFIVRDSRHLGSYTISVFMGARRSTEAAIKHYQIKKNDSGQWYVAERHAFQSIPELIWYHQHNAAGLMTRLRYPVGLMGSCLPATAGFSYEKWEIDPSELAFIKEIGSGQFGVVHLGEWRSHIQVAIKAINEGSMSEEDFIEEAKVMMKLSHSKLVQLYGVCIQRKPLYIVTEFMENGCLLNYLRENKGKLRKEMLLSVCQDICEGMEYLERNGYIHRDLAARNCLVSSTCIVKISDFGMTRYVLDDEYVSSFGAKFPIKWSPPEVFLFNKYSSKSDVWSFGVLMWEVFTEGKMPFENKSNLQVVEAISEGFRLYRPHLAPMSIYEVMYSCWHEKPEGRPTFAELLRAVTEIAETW
The note with it: at 0.1 µM.

Assay [7] concerns the target T1, Tyrosine-protein kinase TXK (Homo sapiens). To be noted: at 1 µM.
Assay [8] deals with Non-receptor tyrosine-protein kinase TYK2 (Homo sapiens) (UniProt P29597). The note with it: at 0.1 µM.
Chain of Non-receptor tyrosine-protein kinase TYK2 (Homo sapiens) (P29597 whole entry): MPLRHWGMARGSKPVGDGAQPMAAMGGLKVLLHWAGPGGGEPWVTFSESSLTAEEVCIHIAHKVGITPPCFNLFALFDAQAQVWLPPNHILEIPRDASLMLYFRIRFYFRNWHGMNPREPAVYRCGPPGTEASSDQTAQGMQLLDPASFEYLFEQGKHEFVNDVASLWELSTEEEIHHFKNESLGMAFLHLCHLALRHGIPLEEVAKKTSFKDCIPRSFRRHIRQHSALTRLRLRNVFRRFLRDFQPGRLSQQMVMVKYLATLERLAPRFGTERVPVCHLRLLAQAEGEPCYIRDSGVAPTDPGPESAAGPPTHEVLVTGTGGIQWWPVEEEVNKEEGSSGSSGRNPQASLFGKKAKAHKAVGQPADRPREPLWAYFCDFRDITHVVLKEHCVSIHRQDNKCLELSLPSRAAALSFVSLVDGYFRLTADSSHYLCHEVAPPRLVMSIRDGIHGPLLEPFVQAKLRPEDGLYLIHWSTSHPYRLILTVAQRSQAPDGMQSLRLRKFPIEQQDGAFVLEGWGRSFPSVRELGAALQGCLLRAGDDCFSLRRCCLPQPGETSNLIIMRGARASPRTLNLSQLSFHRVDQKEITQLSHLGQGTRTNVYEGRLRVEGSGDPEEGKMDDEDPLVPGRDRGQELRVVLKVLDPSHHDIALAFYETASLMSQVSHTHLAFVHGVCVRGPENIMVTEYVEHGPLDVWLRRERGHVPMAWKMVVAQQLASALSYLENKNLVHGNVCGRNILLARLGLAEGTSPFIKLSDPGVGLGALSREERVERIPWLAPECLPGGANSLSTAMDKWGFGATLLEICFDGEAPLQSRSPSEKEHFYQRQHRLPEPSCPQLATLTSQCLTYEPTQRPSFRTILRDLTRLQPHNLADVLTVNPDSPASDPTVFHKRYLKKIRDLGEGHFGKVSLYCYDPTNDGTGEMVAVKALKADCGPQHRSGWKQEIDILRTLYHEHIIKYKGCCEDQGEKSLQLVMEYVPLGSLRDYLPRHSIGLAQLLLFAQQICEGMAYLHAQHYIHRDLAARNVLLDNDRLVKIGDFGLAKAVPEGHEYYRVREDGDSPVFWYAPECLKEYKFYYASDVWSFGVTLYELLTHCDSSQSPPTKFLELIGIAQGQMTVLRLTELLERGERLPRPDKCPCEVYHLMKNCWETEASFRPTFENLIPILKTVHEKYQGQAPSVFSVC
Assay [9] addresses T2, Dual specificity protein kinase TTK (Homo sapiens) (UniProt P33981).
T2 sequence (whole entry): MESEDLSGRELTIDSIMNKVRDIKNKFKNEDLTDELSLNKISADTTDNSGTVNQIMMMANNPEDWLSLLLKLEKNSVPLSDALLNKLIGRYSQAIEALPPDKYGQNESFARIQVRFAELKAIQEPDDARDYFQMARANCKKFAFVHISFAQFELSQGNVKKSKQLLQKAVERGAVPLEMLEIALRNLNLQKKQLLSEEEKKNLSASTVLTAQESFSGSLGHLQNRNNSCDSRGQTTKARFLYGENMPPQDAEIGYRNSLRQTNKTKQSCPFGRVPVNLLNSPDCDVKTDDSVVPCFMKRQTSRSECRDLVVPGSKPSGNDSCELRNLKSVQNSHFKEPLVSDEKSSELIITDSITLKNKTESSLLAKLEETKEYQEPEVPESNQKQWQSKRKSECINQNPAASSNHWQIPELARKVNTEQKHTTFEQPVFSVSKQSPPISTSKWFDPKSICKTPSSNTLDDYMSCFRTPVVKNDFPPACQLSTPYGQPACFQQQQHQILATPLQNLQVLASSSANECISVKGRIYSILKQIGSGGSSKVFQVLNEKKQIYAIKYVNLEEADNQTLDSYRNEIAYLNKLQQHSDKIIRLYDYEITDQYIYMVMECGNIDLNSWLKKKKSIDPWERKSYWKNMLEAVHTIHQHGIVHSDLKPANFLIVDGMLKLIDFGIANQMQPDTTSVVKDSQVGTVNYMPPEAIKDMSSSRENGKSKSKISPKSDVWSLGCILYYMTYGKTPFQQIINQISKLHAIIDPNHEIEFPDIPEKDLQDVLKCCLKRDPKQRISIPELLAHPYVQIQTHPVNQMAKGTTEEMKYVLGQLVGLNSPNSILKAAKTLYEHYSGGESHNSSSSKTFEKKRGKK
The note with it: at 1 µM.

Assay [10] addresses T3, Aurora kinase A (Homo sapiens) (UniProt O14965).
T3 sequence (whole entry): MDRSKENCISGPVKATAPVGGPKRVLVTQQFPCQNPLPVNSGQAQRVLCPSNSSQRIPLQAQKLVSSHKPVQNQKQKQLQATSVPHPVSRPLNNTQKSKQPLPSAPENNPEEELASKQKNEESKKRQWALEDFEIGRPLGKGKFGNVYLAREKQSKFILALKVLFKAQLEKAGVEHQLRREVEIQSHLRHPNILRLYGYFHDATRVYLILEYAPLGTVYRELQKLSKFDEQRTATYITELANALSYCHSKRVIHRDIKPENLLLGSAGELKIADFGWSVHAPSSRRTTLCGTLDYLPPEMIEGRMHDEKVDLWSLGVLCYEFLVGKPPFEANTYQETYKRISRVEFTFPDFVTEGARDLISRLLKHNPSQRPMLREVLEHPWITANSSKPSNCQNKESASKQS
The note with it: at 0.1 µM.

Assay [11] concerns the target T3, Aurora kinase A (Homo sapiens). The note with it: at 1 µM.
For assay [12], the target named is Aurora kinase B (Homo sapiens) (UniProt Q96GD4). The note with it: at 0.1 µM.
Chain of Aurora kinase B (Homo sapiens) (Q96GD4 whole entry): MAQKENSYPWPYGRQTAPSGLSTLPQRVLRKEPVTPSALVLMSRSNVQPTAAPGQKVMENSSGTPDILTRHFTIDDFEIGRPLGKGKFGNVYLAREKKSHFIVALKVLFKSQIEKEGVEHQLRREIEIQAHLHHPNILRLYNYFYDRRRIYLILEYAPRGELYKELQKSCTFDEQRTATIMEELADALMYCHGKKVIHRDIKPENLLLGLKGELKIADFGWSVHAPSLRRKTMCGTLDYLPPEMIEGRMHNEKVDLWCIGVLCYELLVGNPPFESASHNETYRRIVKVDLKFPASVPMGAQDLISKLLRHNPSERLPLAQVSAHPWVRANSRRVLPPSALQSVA
The target is the same in assay [13]. The note with it: at 1 µM.
Assay [14] deals with T4, Aurora kinase C (Homo sapiens) (UniProt Q9UQB9).
T4 sequence (whole entry): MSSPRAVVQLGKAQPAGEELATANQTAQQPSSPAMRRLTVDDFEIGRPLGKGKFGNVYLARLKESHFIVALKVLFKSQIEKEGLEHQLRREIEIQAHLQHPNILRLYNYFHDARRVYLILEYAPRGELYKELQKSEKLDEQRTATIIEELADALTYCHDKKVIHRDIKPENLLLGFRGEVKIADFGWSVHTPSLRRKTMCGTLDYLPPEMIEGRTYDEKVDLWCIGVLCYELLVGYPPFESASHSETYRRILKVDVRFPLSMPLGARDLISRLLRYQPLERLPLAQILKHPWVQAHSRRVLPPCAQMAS
The note with it: at 0.1 µM.

In assay [15] the target is T4, Aurora kinase C (Homo sapiens). The note with it: at 1 µM.
Assay [16] addresses Serine/threonine-protein kinase 10 (Homo sapiens) (UniProt O94804). The note with it: at 0.1 µM.
Assay [17] shares this target. The note with it: at 1 µM.
In assay [18] the target is T5, Mitogen-activated protein kinase kinase kinase kinase 2 (Homo sapiens) (UniProt Q12851).
T5 sequence (whole entry): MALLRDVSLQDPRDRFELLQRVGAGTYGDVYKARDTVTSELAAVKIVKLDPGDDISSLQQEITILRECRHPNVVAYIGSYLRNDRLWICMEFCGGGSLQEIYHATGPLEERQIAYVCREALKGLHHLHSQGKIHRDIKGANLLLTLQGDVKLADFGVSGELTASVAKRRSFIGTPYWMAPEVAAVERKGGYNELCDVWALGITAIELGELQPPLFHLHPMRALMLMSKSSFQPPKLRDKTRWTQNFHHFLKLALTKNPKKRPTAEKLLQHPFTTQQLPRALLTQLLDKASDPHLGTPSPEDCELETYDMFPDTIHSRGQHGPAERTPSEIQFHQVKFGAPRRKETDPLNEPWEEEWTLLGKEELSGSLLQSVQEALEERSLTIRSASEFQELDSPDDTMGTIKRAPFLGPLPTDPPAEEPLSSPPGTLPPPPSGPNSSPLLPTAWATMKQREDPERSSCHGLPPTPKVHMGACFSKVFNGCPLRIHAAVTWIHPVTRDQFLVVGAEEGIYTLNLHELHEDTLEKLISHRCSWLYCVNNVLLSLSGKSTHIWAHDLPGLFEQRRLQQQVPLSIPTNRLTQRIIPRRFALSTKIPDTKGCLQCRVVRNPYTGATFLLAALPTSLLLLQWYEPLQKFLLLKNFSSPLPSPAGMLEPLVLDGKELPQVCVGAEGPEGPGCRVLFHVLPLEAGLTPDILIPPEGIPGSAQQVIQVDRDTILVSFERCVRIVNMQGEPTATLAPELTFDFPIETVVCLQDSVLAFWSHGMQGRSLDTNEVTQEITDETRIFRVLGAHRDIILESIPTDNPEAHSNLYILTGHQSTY
The note with it: at 0.1 µM.

Assay [19] has as its target T5, Mitogen-activated protein kinase kinase kinase kinase 2 (Homo sapiens). To be noted: at 1 µM.
Assay [20] addresses Mitogen-activated protein kinase kinase kinase kinase 4 (Homo sapiens) (UniProt O95819). To be noted: at 0.1 µM.

Chain of BDNF/NT-3 growth factors receptor (Homo sapiens) (Q16620 32-822 limits assumed): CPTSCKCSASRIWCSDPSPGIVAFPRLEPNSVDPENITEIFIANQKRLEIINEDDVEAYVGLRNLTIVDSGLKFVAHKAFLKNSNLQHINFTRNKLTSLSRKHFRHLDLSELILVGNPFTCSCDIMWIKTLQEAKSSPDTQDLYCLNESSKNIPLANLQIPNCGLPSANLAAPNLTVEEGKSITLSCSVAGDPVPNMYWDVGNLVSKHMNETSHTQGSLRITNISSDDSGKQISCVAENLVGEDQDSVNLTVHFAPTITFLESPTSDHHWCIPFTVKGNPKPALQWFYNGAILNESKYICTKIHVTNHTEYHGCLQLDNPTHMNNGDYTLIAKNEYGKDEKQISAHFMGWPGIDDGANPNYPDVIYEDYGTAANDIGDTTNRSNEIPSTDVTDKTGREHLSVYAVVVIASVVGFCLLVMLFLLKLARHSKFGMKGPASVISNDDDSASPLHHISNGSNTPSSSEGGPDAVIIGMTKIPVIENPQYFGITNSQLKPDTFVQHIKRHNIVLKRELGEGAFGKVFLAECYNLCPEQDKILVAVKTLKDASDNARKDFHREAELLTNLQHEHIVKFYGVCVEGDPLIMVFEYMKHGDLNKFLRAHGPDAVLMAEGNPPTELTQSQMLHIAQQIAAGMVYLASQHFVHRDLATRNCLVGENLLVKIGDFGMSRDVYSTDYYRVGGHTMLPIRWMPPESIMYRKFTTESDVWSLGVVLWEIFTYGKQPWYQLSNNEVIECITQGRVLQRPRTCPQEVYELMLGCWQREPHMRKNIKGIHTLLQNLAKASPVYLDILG
Chain of Serine/threonine-protein kinase 10 (Homo sapiens) (O94804 whole entry, looked up): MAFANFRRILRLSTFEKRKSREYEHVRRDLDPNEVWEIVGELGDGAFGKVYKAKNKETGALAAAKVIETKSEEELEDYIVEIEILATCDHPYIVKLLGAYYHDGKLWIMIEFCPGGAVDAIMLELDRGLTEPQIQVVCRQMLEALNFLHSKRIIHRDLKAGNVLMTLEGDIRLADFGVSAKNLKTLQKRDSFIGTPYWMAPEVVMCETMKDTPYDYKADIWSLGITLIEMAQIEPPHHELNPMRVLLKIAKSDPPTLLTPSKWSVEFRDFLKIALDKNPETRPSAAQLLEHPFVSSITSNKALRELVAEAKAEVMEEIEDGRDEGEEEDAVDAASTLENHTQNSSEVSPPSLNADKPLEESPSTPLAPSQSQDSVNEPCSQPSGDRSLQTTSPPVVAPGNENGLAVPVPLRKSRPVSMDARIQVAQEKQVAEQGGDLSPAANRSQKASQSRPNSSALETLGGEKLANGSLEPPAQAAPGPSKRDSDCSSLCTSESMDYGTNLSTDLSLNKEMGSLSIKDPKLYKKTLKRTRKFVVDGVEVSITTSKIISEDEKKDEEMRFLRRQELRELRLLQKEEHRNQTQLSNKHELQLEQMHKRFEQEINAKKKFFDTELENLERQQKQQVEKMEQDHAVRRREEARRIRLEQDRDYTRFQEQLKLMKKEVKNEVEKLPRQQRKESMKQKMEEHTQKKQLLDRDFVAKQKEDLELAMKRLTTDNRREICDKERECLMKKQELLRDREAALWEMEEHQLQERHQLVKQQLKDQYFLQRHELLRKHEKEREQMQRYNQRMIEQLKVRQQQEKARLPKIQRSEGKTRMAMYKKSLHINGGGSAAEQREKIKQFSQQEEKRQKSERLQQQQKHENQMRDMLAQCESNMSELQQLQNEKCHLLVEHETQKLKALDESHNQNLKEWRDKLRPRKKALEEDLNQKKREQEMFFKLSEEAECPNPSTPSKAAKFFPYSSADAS
Chain of High affinity nerve growth factor receptor (Homo sapiens) (P04629 33-796 limits assumed): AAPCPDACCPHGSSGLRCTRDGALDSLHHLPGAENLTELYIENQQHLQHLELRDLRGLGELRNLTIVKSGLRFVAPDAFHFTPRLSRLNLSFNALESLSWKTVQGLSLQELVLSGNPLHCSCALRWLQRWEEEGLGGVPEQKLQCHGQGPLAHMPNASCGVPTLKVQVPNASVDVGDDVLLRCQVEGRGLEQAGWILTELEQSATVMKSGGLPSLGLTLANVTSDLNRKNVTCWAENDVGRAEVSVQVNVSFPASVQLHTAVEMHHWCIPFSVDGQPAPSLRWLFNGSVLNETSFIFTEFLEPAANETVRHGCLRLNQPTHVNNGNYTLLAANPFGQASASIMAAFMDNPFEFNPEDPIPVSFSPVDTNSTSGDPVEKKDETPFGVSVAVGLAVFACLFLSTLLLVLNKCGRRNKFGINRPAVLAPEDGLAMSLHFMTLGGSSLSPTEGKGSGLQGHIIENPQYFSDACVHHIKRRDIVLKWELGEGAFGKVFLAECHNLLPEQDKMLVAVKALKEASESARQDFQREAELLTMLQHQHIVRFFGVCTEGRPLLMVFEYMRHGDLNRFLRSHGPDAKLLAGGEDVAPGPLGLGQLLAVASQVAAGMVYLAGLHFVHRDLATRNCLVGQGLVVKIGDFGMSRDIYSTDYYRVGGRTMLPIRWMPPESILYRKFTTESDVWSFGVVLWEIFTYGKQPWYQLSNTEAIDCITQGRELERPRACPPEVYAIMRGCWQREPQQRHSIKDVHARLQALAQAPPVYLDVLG

As for `CN(C)CCNC(=O)Nc1ccc(N(C)c2ccnc(Nc3ccc(CS(C)(=O)=O)cc3)n2)cc1`, the inhibition amounted to 7.1% in assay [1]; 2.82% in assay [2]; 9.09% in assay [3]; 4.45% in assay [4]; 11.9% in assay [5]; 8.39% in assay [6]. Further, the inhibition in [7] is 34.3%; in assay [8], -2.14%; in assay [9], 11.4%; in [10], 13.7%; in assay [11], 79%; in [12] it was 21.6%. For the same molecule, the inhibition in [13] came to 69.1%; in assay [14] it was 21.9%; in assay [15], 94.5%; in [16], 7.91%; in assay [17] it was 36.7%; in assay [18] it was 0.59%. The inhibition was 2.02% in [19] and 4.07% in [20].

On to `NS(=O)(=O)c1ccc(N/N=C2\C(=O)Nc3ccc(C(=O)NCc4ccncc4)cc32)cc1`, for which the inhibition in assay [1] is 33.7%; in [2], 13%; in assay [3], 60%; in assay [4], 19.2%; in assay [5], 66.2%; in assay [6], 2.66%. The inhibition in assay [7] is 5.17%; in assay [8], -8.31%; in assay [9], 69.2%; in assay [10], 6.11%; in assay [11], 54.9%; in [12], 3.41%. Moreover, the inhibition is 11% in assay [13]; 1.92% in [14]; 14.6% in assay [15]; 4.56% in assay [16]; 9.47% in [17]; 0.75% in [18]. Moreover, the inhibition in [19] came to 4.07%; in assay [20], 11.2%.

Take `Cc1ccc(-c2cc3c(NC(=O)C4CC4)ncnc3o2)cc1`: the inhibition in assay [1] was determined as 1.15%; in assay [2], 1.73%; in assay [3] it was 4.58%; in assay [4], 2.91%; in assay [5], 4.4%; in assay [6] it was 3.92%. Moreover, the inhibition in [7] is 8.76%; in [8], -1.91%; in [9] it was 10.2%; in assay [10] it was 3.75%; in assay [11] it was 15.8%; in assay [12] it was 5.78%. Also, the inhibition in [13] turned out to be 17.5%; in assay [14] it was 2.4%; in assay [15], 19.2%; in assay [16], 2.34%; in assay [17] it was 15.1%; in [18] it was 0.9%. Further, the inhibition in [19] amounted to 2.12%; in assay [20] it was 6.07%.

For the molecule `COc1ccc(-c2nn3ncccc3c2-c2ccnc(Nc3ccc(F)c(F)c3)n2)cc1`, the inhibition in assay [1] worked out at 3.36%; in assay [2], 2.76%; in assay [3], 8.32%; in assay [4], 2.73%; in assay [5], 4.85%; in assay [6], 2.4%. Moreover, the inhibition in assay [7] was 5%; in [8], -2.09%; in assay [9] it was -0.7%; in assay [10], 2.87%; in assay [11], 28.5%; in [12], 4.36%. For the same molecule, the inhibition was 14.3% in [13]; 1.75% in [14]; 6.44% in [15]; 7.15% in assay [16]; 23.5% in assay [17]; 2.1% in assay [18]. Moreover, the inhibition in assay [19] was determined as 1.49%; in assay [20] it was 8.56%.

For `CS(=O)(=O)Nc1ccc(-c2cc(-c3ccccc3)cc(C(N)=O)c2N)cc1`, the inhibition in [1] was determined as 3.74%; in assay [2], 1.96%; in assay [3] it was 2.61%; in assay [4], 1.09%; in assay [5] it was 0.08%; in [6], 0.48%. For the same molecule, the inhibition was 2.13% in assay [7]; -1.8% in assay [8]; 3.01% in [9]; 1.29% in assay [10]; 1.71% in assay [11]; 1.93% in assay [12]. Further, the inhibition in assay [13] was 5.23%; in assay [14], 0.13%; in [15], 4.66%; in assay [16], 2.01%; in [17], 4.84%; in assay [18], -1.83%. The inhibition came to 1.34% in assay [19] and 3.1% in [20].

Consider `CCOc1ccc2c(-c3ccnc(Nc4cc(OC)cc(C(F)(F)F)c4)n3)cnn2n1`, for which the inhibition in [1] is 3.16%; in assay [2] it was -1.33%; in assay [3], 3.13%; in assay [4], -1.23%; in assay [5], 4.94%; in assay [6] it was 0.98%. Also, the inhibition in assay [7] was 3.69%; in assay [8], -2.65%; in assay [9], 8.93%; in assay [10], 0.65%; in [11], 13%; in assay [12] it was 2.18%. Moreover, the inhibition was 8.92% in [13]; 1.08% in assay [14]; 4.09% in [15]; -0.06% in [16]; 3.44% in assay [17]; 0.08% in [18]. The figures for the inhibition in [19] and in [20] were 2.69% and 1.85%, respectively.

For orientation: inhibition means the drop in the measured response relative to a control, in per cent.
